# From the supplement of paper PMC6805474
# Test system: Schistosoma mansoni schistosomula (LE)
# Assay: XTT viability relative to DMSO control; higher = more viable (less active)
# Details: 72 h; 10 µM
# Protocol: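 XTT/PMS was then added for a further 24 h (72 h total) and A450 was read. % viability = (sample - heat-killed control)/(DMSO control - heat-killed control) x 100, from duplicate wells in two independent experiments.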
row,SMILES,XTT viability
1,C[C@H](C(N)=O)N1CCCC[C@@H]1c1ccc(OCc2cccc(F)c2)cc1,88.1%
2,O=C(c1ccc(F)cc1)N(CCNc1ccccc1)c1ccccc1,126%
3,COc1cccn2c(C(=O)N3CCCCC3)c(C(F)(F)F)nc12,95.7%
4,CNc1cc(C)nc(C2CN(C(=O)c3n[nH]c4ccccc34)CCO2)c1 (stereo not given),123%
5,O=C1N(Cc2cc3ccccc3s2)CC2CN(Cc3ccccc3)CCN12 (stereo not given),87.2%
6,Cc1ccc(-c2cc(C(=O)Nc3cccnc3)c3cc(Br)ccc3n2)cc1,146%
7,Cc1cc2nc(NC(=O)C(C)(C)C)nc(Cl)c2n1Cc1ccc(Cl)cc1,109%
8,CC(Oc1ccccc1)C(=O)Nc1nc(-c2ccccn2)cs1 (stereo not given),59.4%
9,Cc1cc(OCC(=O)NCc2ccccc2)c2cc(Br)ccc2n1,111%
10,Cc1cc(Cl)c(S(=O)(=O)N2CCCC2)cc1OCC(=O)NC1CCCCC1,111%
11,O=C(NCc1nnc2n1CCCCC2)c1ccc(-c2ccc(F)cc2)o1,97.1%
12,CC(=O)Oc1ccccc1C(=O)Nc1ncc([N+](=O)[O-])s1,102%
13,CCN(CC)S(=O)(=O)c1ccc(C(=O)Nc2cc(C)nn2-c2nc(C)c(C)c(=O)[nH]2)cc1,80.6%
14,CC(C)(C)OC(=O)N1CCC(Cn2nc(-c3cnc4ccccc4c3)c3c(N)ncnc32)CC1,125%
15,CC(C)(C)c1cc(C(=O)Nc2cccnc2)cc(C(=O)Nc2cccnc2)c1,79.8%
16,COc1ccc(-c2cnc3ccc(N4CCCC4)nn23)cc1OC,60.5%
17,Cc1ccc(-c2nc(CN(Cc3ccccn3)C(C)C)cs2)o1,84.4%
18,Cc1ccc(S(=O)(=O)n2cc(-c3ccnc(N)c3)c3cc(Br)cnc32)cc1,4.55%
19,NCC(c1cccs1)S(=O)(=O)c1ccccc1 (stereo not given),45.2%
20,N=C(N)c1ccc(OCCCCCOc2ccc(C(=N)N)cc2)cc1,81.9%

row,SMILES,XTT viability
1,CNC(=O)C1Cc2c([nH]c3cc(Cl)ccc23)C2(CCN(CCc3ccccc3)CC2)N1 (stereo not given),13.4%
2,CC(=O)Nc1ccc(-c2noc(CC3CCCN(Cc4cccc(F)c4C)C3)n2)cc1 (stereo not given),117%
3,COc1cc2ncnc(NC3CCN(Cc4ccccc4)CC3)c2cc1OC,86.5%
4,CS(=O)(=O)Cc1nc2ccccc2oc1=O,355%
5,O=C(NCCN1CCCC1)c1cc(NCCN2CCOCC2)nc2ccc(Cl)cc12,146%
6,Cc1ccc(S(=O)(=O)Nc2ccc(CN3CCN(C(=O)c4cccc(C#N)c4)CC3)cc2)cc1,131%
7,COc1ccccc1CNC(=O)c1cc(C2CC2)nc2c1cnn2C(C)C,38.4%
8,O=[N+]([O-])c1cn2c(n1)OC[C@@H](OCc1ccc(OC(F)(F)F)cc1)C2,158%
9,CO[C@H]1/C=C/O[C@@]2(C)Oc3c(C)c(O)c4c(O)c(/c(=C/NN5CCN(C)CC5)c(O)c4c3C2=O)=N\C(=O)/C(C)=C\C=C/[C@H](C)[C@H](O)[C@@H](C)[C@@H](O)[C@@H](C)[C@H](OC(C)=O)[C@@H]1C,116%
10,O=C(C1CCCCC1)N1CC(=O)N2CCc3ccccc3C2C1 (stereo not given),97.3%
11,COc1cc(C2=NCCN2)ccc1-c1cn(-c2cccc(C3=NCCN3)c2)nn1,72.8%
12,O=C(NCCN1CCCC1)c1cc(NCCCCN2CCC(F)(F)CC2)nc2ccc(Cl)cc12,86.9%
13,O=C(NC1CC1)c1ccc(N2CCC(Cc3ccccc3)CC2)nc1,91.1%
14,CCCn1nnc(NC(=O)COc2ccc(C3CCCCC3)cc2)n1,89.6%
15,CCc1ccc([C@@H]2C[C@H](C(F)(F)F)n3ncc(C(=O)NCc4ccc(OC)cc4)c3N2)cc1,99.5%
16,Cc1ccc(Oc2ccc(NC(=O)CNc3ccccc3N3CCCC3=O)cc2)cc1,77%
17,O=C(Nc1ccc2c(c1)B(O)OC2)c1ccccc1C(F)(F)F,71.1%
18,COc1cccc(CC(=O)N2CCC(n3c(C)nc4ccc(F)cc43)CC2)c1,116%
19,N=C(N)Nc1ccc(-c2ccc(-c3ccc(NC(=N)N)cc3Cl)o2)c(Cl)c1,61.7%
20,NS(=O)(=O)c1cccc(-c2ccc3ncc(N4CCOCC4)nc3c2)c1,116%
